Measured values as given in PubChem BioAssay.

Experiment: modulators of CIT2-GFP expression in yeast, confirmation, S. cerevisiae, GFP fusion, cherry picks, mother/daughter gates (AID 2274)
Details: S. cerevisiae CIT2-GFP strain, flow cytometry, 3 h; at 10 µM; active compounds read high;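 active means GFP response above 150% of the DMSO level; inconclusive means fewer than 70 events counted for a yeast strain; inactive means the rest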

GFP response, % of DMSO, inactive:
O=C(Nc1ccc(NC(=O)c2cc3ccccc3o2)cc1)c1ccc2c(c1)OCCO2 105%
Cc1ncc2c(n1)-c1cc(F)ccc1SC2 113%
Cc1ccc(S(=O)(=O)Cc2cc(F)c([N+](=O)[O-])cc2[N+](=O)[O-])cc1 89.7%
C/C(CC(=O)Nc1cc(C)ccn1)=N\NC(=O)c1cccc(F)c1 93.9%
CN=C(NC)SC1CC(=O)N(c2ccccc2)C1=O (centres undefined) 92.6%
O=C1/C(=C\c2ccc(O)c(O)c2)SC(=S)N1Cc1ccccc1 113%
COc1cc(/C=C2\C(=O)N(CCC#N)N=C2C)c(Br)cc1OC(C)C 93.9%
CCn1c(=O)c(C(=O)Nc2nc3ccccc3[nH]2)c(O)c2ccccc21 128%
CC1CN(c2nc3ccccn3c(=O)c2/C=C(\C#N)C(N)=O)CC(C)O1 (centres undefined) 101%
CCOC(=O)CSC1=NC(=O)/C(=C\c2ccc(Cl)cc2)S1 88.9%
O=C(N/N=C/c1ccccc1Cl)c1cccc(F)c1 100%
CCN(CC)CCNC(=O)Cn1c(-c2ccccn2)nc2ccccc21 97.8%
COc1ccc(N2C(=O)C(Cl)=C(Nc3ccccc3OC)C2=O)cc1 97.3%
COc1ccc(C(=O)/C=C/c2ccccc2C(F)(F)F)cc1 107%
O=C(COc1ccc(F)cc1Cl)Nc1nc(-c2ccccn2)cs1 94.4%
COc1ccc(/C=N/NC(=O)C2(C)NC(C)(C)Cc3ccccc32)cc1 (centres undefined) 99.7%
COc1ccc(OC)c(C2CC(c3c(-c4ccccc4)c4cc(Cl)ccc4[nH]c3=O)=NN2S(C)(=O)=O)c1 (centres undefined) 97.8%
Cc1ccc(/C=C/C(=O)N2CC(C)CC(C)C2)o1 (centres undefined) 106%
COc1ccc(CCNC2=C(Cl)C(=O)N(CCc3ccc(OC)c(OC)c3)C2=O)cc1OC 95%
O=S1(=O)Nc2c(ccc3cccnc23)-c2ccccc21 111%
O=C(/C=C/c1cc(Br)ccc1O)c1ccco1 95%
COc1cc(NC(C)=O)ccc1NC(=O)c1cc2ccccc2o1 100%
COc1ccc(CC2=CC(=O)c3ccccc3C2=O)cc1 96.4%
C=CCn1cc(/C=C/c2cc[n+](C)cc2)c2ccccc21 125%
C[n+]1ccc(/C=C/c2c[nH]c3ccc(F)cc23)cc1 110%
CCSc1nnc(NC(=O)c2nc(S(=O)(=O)Cc3ccc(F)cc3)ncc2Cl)s1 112%
COc1ccc(C2c3c(oc4ccccc4c3=O)C(=O)N2CCN2CCOCC2)cc1OC (centres undefined) 129%
Cc1ccc(C(=O)c2c3ccccc3[n+]([O-])n2CCO)cc1 96.9%
CC(=O)Nc1ccc(S(=O)(=O)NC(CC(=O)NCCC2=CCCCC2)C(C)C)cc1 (centres undefined) 101%
Cc1ccc(C(=O)NNC(=S)NC(=O)COc2ccccc2)cc1 138%
Cc1occc1-c1nnc(-c2cc([N+](=O)[O-])cc([N+](=O)[O-])c2)o1 87.2%
Cc1ccc(NS(=O)(=O)c2ccc(CCC(=O)N3CCOCC3)cc2)cc1 101%
O=C1Nc2ccc(Br)cc2/C1=C/C1CC=CCC1 (centres undefined) 108%
CN1CC(=O)NC1=NC(=O)C12CC3CC(CC(C3)C1)C2 93.5%
O=S(=O)(c1ccc(Oc2ccccc2)cc1)N1CCOCC1 93.9%
COc1cc(NC(=O)c2oc3ccccc3c2C)ccc1NC(=O)c1ccco1 98.6%
CCCN1CCN(C(=O)c2oc3ccccc3c2NC(=O)COc2ccc(OC)cc2)CC1 105%
COc1cc(/C=C2\N=C(c3ccccc3)OC2=O)ccc1OC(C)=O 113%
COc1ccc(NC(=O)/C(Cl)=C(/Cl)S(=O)Cc2ccccc2)cn1 (centres undefined) 114%
